Consider 26 compounds from PubChem BioAssay (NCATS).

Unmarked numbers belong to inactive results. Inconclusive results are not listed. Activity calls are given as the source filed them. Unless noted, the call rests on the fitted dose curve; in most records, active means well fitted curve in the direction sought with a large enough effect; inconclusive means small, poorly fitted or top-dose-only effect, or another doubt; inactive means no such curve, though single readings can be large; an effect the other way counts as inactive or inconclusive.

For assay [1], the target named is Protein phosphatase 1D (Homo sapiens) (UniProt O15297). The assay can be described thus: Rhodamine-PBP qHTS Assay for Modulators of WT P53-Induced Phosphatase 1 (WIP1) (AID 1347425). Further: % of control where 0% means no effect. The essentials:
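Read-out: Rhodamine-PBP fluorescence (ex 525/em 598 nm) for released Pi, read each minute for 11 min after adding 10 uM VEPPL-pS-QETFS; signal taken as f1 minus pre-substrate f0. Enzyme 5 nM WIP1 with 1 hr room-temperature compound preincubation.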
For orientation: qHTS replaces the single test concentration by a dilution series.

A short description of assay [2]: Validation qHTS assay for inhibitors of Activation Induced Cytidine Deaminase (AID): UDG Counterscreen signal (AID 1347427). Further: 0% is about no effect. Put shortly: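 Counterscreen read of UDG activity (2 U/mL, 4/3x) in the FRET deamination format with AID (1 uM, 4/3x), DJC20/DJC23 substrates (250 nM, 4x), 4 h at room temperature. NaOH stop, fluorescence at 560 ex/665 em.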
In assay [3] the target is Single-stranded DNA cytosine deaminase (Homo sapiens) (UniProt Q9GZX7). The assay can be described thus: Validation qHTS assay for inhibitors of Activation Induced Cytidine Deaminase (AID): AID signal (AID 1347429). Further: on the % scale 0 is the no-effect control and ±100 the full control effect. Put shortly: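 Fluorescence at 540 nm excitation and 590 nm emission reports ssDNA cytosine deamination by AID, with UDG in the same well. Compound-treated reactions ran 4 hr at room temperature with DJC20/DJC23 substrate, followed by 30 min NaOH treatment.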

Assay [4] is described as follows: Primary qHTS for inhibitors of La Crosse Virus (LACV) - induced cell death in SH-SY5Y cells (AID 1508616).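 Further: top concentration of the series differs between compounds; 0% = infected DMSO wells and 100% = uninfected DMSO wells; higher means more rescue of cells from virus-induced death.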 Put shortly:
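Protection against LACV-induced cell death is scored in SH-SY5Y cells exposed to compounds and virus (0.01 MOI) for 6 days. Data normalized to virus-infected DMSO wells and virus-free DMSO wells.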

For assay [5], the target named is Calcium and integrin-binding protein 1 (Homo sapiens) (UniProt Q99828). The assay can be described thus: Validation qHTS for Identification of Calcium Integrin Binding protein 1 (CIB1) Competitor (AID 1508618). Further: on the % scale 0 is the no-effect control and ±100 the full control effect. The essentials: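 CIB1-GST (1 uM final) in 5 mM HEPES pH 7.4, 125 mM NaCl, 5 mM CaCl2, 0.01% Tween20 was preincubated 15 min at room temperature with compound (up to 114 uM), then FITC-alphaIIb peptide (100 nM) added for 15 min; fluorescence polarization read.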

For assay [6] the target is unchanged. Put plainly: Primary qHTS for Identification of Calcium Integrin Binding Protein 1 (CIB1) Competitor (AID 1508620).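 Further: GST tagged CIB1 binding a fluorescein labelled alphaIIb integrin peptide tracer; top concentration of the series differs between compounds; on the % scale 0 is the no-effect control and ±100 the full control effect.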 Put shortly:
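CIB1-GST (1 uM final) and compound incubated 15 min at room temperature before adding FITC-alphaIIb peptide tracer (100 nM final). Competition for binding read by fluorescence polarization (ex 480, em 540) after another 15 min at room temperature.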

The nature of assay [7]: Primary qHTS for small molecule stabilizers of the endoplasmic reticulum resident proteome: Secreted ER Calcium Modulated Protein (SERCaMP) assay (AID 1508630). Further: on the % scale 0 is the no-effect control and ±100 the full control effect. Put shortly: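 GLuc-SERCaMP-expressing SH-SY5Y cells, pretreated 16 h with compound, are challenged with thapsigargin to empty ER calcium stores; after 4 h, coelenterazine is added directly to the medium and luminescence is imaged.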

The nature of assay [8]: A High-Content qHTS Against Drug Library for the Identification of Small Molecules that Inhibit DYT1 Early Onset Primary Dystonia-Associated Cell Pathology (AID 1645839; calls by dose curve; further: series mostly up to about 46 µM). The essentials:
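In this high-content image screen, delE TorsinA mislocalization in inducible Flp-In 293 cells is scored as %pathology, with cell count serving as the counterscreen. Compound exposure lasts 48 h under tetracycline induction in reduced-serum medium.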

Assay [9] can be described thus: Primary qHTS for inhibitors of SARS-S pseudo-typed particle cell entry (AID 1479145; calls by dose curve; further: nearly all actives have a fitted effect of over 45% in size; further: potency means the concentration at half of the fitted maximal effect).
Assay [10] is described as follows: Primary qHTS for Huh7 cytotoxicity: counterscreen for inhibitors of MERS-S pseudotyped particle cell entry (AID 1479147; calls by dose curve; further: potency means the concentration at half of the fitted maximal effect).
Assay [11] is described as follows: Primary qHTS for inhibitors of MERS-S pseudo-typed particle cell entry (AID 1479149; calls by dose curve; further: nearly all actives have a fitted effect of over 60% in size; further: potency means the concentration at half of the fitted maximal effect).
The nature of assay [12]: Primary qHTS for Vero E6 cytotoxicity: counterscreen for inhibitors of SARS-S pseudo-typed particle cell entry (AID 1479150; calls by dose curve).
Assay [13] addresses Cytochrome P450 2D6 (Homo sapiens) (UniProt P10635). Put plainly: Cytochrome P450 family 2 subfamily D member 6 (CYP2D6) small molecule antagonists: luciferase biochemical (cell-free) qHTS assay (AID 1645840; active means well fitted curve in the direction sought with a large enough effect in the repeat runs; an effect the other way counts as inactive or inconclusive; further: nearly all actives have a fitted effect of over 55% in size; further: potency means the concentration at half of the fitted maximal effect). Put shortly: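 P450-Glo luminescent screen: recombinant CYP2D6 enzyme–proluciferin substrate mix preincubated with compound 10 min at room temperature, then NADPH regeneration added for 1 h at room temperature. Detection reagent added for 20 min; luciferin light read as relative luminescence units.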

Assay [14] addresses Cytochrome P450 3A4 (Homo sapiens) (UniProt P08684). Put plainly: Cytochrome P450 family 3 subfamily A member 4 (CYP3A4) small molecule antagonists: luciferase qHTS assay (AID 1645841; active means well fitted curve in the direction sought with a large enough effect in the repeat runs; an effect the other way counts as inactive or inconclusive; further: nearly all actives have a fitted effect of over 45% in size). The essentials: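 Luminescent CYP3A4 activity readout: compounds plus enzyme-substrate mix 10 min at room temperature, reaction started with NADPH regenerating system for 1 h, stopped with detection reagent, read after 20 min. Ketoconazole served as control.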

Chain of Calcium and integrin-binding protein 1 (Homo sapiens) (Q99828 whole entry, looked up): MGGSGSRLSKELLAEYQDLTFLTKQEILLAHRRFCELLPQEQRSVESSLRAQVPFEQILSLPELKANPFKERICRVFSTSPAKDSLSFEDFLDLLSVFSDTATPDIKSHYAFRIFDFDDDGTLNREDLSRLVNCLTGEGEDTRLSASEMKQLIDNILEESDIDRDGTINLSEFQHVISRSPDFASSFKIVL
Chain of Cytochrome P450 2D6 (Homo sapiens) (P10635 whole entry, looked up): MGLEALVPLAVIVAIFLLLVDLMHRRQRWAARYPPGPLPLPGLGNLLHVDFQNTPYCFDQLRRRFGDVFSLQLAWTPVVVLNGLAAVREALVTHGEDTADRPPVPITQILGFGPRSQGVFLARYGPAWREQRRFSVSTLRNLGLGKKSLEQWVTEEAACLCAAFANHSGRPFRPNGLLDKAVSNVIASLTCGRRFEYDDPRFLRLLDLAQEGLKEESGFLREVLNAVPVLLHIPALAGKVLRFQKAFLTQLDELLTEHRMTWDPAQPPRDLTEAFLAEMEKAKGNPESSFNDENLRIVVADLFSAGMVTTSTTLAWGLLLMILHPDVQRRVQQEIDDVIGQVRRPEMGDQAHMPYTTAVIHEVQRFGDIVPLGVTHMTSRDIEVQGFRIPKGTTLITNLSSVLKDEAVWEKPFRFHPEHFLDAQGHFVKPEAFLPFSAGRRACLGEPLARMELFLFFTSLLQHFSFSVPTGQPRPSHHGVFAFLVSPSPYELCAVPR
Chain of Protein phosphatase 1D (Homo sapiens) (O15297 whole entry, looked up): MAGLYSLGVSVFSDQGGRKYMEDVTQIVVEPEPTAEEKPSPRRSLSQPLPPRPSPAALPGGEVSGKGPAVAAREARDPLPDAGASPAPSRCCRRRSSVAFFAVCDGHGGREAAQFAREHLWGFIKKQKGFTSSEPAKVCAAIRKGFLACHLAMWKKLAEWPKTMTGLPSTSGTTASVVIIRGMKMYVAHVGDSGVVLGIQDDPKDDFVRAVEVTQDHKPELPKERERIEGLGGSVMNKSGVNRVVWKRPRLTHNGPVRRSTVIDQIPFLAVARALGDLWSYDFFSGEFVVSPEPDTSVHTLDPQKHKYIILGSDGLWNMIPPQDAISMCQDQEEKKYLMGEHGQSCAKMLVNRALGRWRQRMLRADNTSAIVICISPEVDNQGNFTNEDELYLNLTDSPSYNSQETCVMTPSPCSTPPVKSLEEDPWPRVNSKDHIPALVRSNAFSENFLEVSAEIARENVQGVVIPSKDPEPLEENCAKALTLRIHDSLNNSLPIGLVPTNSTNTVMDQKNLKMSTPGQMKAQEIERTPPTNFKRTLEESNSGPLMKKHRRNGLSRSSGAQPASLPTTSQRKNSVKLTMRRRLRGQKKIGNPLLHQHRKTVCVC
Chain of Single-stranded DNA cytosine deaminase (Homo sapiens) (Q9GZX7 whole entry, looked up): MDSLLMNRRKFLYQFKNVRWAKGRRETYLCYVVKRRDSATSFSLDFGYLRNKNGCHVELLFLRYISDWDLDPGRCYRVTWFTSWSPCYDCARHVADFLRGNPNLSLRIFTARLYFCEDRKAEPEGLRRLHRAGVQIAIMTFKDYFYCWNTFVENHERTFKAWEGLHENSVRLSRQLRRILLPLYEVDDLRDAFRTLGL
Chain of Cytochrome P450 3A4 (Homo sapiens) (P08684 whole entry, looked up): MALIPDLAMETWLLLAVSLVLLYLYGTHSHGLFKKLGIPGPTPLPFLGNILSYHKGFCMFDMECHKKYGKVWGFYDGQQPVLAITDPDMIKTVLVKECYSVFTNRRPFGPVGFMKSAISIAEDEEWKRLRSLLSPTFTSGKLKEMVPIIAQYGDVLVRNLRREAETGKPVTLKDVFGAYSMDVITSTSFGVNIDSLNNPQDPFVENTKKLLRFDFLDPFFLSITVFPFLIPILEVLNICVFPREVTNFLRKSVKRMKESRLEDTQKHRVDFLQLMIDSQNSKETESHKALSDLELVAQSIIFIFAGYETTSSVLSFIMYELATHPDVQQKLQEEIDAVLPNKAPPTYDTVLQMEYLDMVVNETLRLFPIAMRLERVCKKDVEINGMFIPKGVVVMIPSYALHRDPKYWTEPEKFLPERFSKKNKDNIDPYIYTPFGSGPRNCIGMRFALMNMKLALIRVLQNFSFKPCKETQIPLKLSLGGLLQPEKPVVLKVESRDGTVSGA

Turning to `Cc1cccc(C)c1NC(=O)CN1CCCC1=O`, the result in assay [1], in assay [2], in assay [3] and in [7] was inactive. Besides, the Potency entry in [4], in [5], in assay [6] and in assay [8] was “inactive” each time.

Take `NCC(CC(=O)O)c1ccc(Cl)cc1` (stereo not given): the activity change, negative = inhibition in [1] is 1.39% [at 0.575 µM]; in assay [9], -11.8% [at 0.573 µM]; in assay [6], 5.6% [at 1.07 µM]. Moreover, the outcome in assay [2], in assay [3] and in [7] was inactive. In addition, the outcome in assay [10], in assay [11] and in [12] was “inactive [at 0.573 µM]” each time. The Potency entry in assay [4] and in assay [5] was “inactive” in each case. Besides, the % pathology change, negative = correction in assay [8] was 14.6% [at 0.369 µM].

For the compound `CC(C)=CCOc1c2occc2cc2ccc(=O)oc12`, the compound was called inactive in assay [1], in [2], in assay [3] and in assay [7]. Further, the Potency result in assay [4], in assay [5], in [6] and in [8] was “inactive” throughout. The Potency in assay [13] is 871 nM (active).

Regarding `O=c1[nH]c2ccccc2n1CCCN1CCC(n2c(=O)[nH]c3cc(Cl)ccc32)CC1`, the call in assay [1], in assay [2], in assay [3] and in assay [7] was inactive. The Potency entry in assay [12], in assay [4], in [5] and in [6] was “inactive” each time.

As for `C[C@@H]1O[C@@H](O[C@H]2C[C@@H](O)[C@]3(CO)[C@H]4[C@H](O)C[C@]5(C)[C@@H](C6=CC(=O)OC6)CC[C@]5(O)[C@@H]4CC[C@]3(O)C2)[C@H](O)[C@H](O)[C@H]1O`, the outcome in assay [1], in assay [2], in assay [3] and in [7] was inactive. The Potency result in assay [9], in assay [11], in assay [5] and in assay [6] was “inactive” each time. In assay [10], the Potency is 1260 nM (active).

For the compound `CC(CCc1ccccc1)NC(C)C(O)c1ccc(O)cc1` (stereo not given), the outcome in assay [1], in [2] and in [3] was inactive. For the same compound, the Potency entry in assay [9], in assay [11], in [12], in [4], in [5] and in assay [6] was “inactive” each time. In [13], the Potency was 195 nM (active).

With `COc1ccccc1N1CCNCC1`, the outcome in assay [1], in assay [2], in assay [3], in assay [7] and in assay [14] was inactive. In addition, the Potency entry in [4], in assay [5] and in assay [8] was “inactive” in each case.

For the compound `Cc1ccc(S(=O)(=O)N[C@@H](CCCCN)C(=O)CCl)cc1`, the result in assay [1], in [2], in assay [3] and in assay [7] was inactive. In addition, the Potency entry in [4], in assay [5], in [6] and in assay [8] was “inactive” throughout.

With `C[C@]12CCC(=O)C(O)=C1CC[C@@H]1[C@@H]2CC[C@]2(C)C(=O)CC[C@@H]12`, the compound was classed as inactive in assay [1], in assay [2], in [3] and in assay [7]. Moreover, the Potency entry in assay [4], in assay [6] and in assay [8] was “inactive” each time.

For `COc1ccc(C(CN(C)C)C2(O)CCCCC2)cc1` (stereo not given), the result in [1], in assay [2], in assay [3] and in assay [7] was inactive. The Potency entry in assay [9], in assay [10], in assay [11], in assay [12], in assay [4] and in assay [8] was “inactive” in each case.

For the compound `C#CCN(C)[C@H](C)Cc1ccccc1`, the outcome in assay [1] and in assay [7] was inactive. The Potency entry in assay [9], in [10], in assay [11], in [12], in [4] and in assay [6] was “inactive” each time. Besides, the Potency entry in [8] is “inactive”.

As for `c1ccc(C2CC2)c(OCC2=NCCN2)c1`, the compound was classed as inactive in assay [1], in [2], in [3] and in assay [7]. Besides, the Potency result in assay [4], in assay [5], in assay [6] and in assay [8] was “inactive” throughout.

For the compound `O=C1NCN(c2ccccc2)C12CCN(CC1COc3ccccc3O1)CC2` (stereo not given), the compound was called inactive in [1], in assay [2], in [3] and in [7]. Besides, the Potency entry in [4], in [5], in [6] and in assay [8] was “inactive” each time. In addition, the Potency in assay [13] is 24.5 nM (active).

In the case of `NCC1(CC(=O)O)CCCCC1`, the result in [1], in assay [2], in assay [3] and in [7] was inactive. Moreover, the Potency entry in assay [9], in [10], in assay [11], in assay [12], in assay [4] and in assay [5] was “inactive” in each case. The Potency entry in assay [6], in [8] and in assay [13] was “inactive” each time.

Regarding `CCC(COC(=O)c1cc(OC)c(OC)c(OC)c1)(c1ccccc1)N(C)C` (stereo not given), the outcome in assay [1] and in assay [7] was inactive. For the same compound, the Potency entry in assay [10], in [12], in [4], in assay [6] and in assay [8] was “inactive” in each case.

As for `Clc1ccc(COC(Cn2ccnc2)c2ccc(Cl)cc2Cl)cc1` (stereo not given), the compound was classed as inactive in [1]. Also, the Potency entry in assay [10], in assay [12], in assay [4] and in assay [6] was “inactive” each time. Besides, the Potency in [11] was 25100 nM (active); in assay [13], 219 nM (active).

Consider `CCN(CC)C(=O)N[C@@H]1C=C2c3cccc4[nH]cc(c34)C[C@@H]2N(C)C1`, for which the call in [1] and in assay [7] was inactive. For the same compound, the Potency entry in [9], in [10], in assay [11], in assay [12] and in assay [8] was “inactive” in each case.

For `CO[C@]12CC[C@@]3(C[C@@H]1[C@](C)(O)C(C)(C)C)[C@@H]1Cc4ccc(O)c5c4[C@@]3(CCN1CC1CC1)[C@H]2O5`, in assay [1], the outcome was inactive. Besides, the Potency result in assay [4] and in assay [6] was “inactive” in each case.

Turning to `N[C@@H]1C[C@H]1c1ccccc1`, the outcome in assay [1] and in assay [7] was inactive. The Potency entry in [9], in assay [10], in assay [11], in [12], in assay [4] and in [6] was “inactive” throughout. For the same compound, in [8], the Potency entry is “inactive”.

Consider `Cn1c(CCCC(=O)O)nc2cc(N(CCCl)CCCl)ccc21`, for which the compound was classed as inactive in assay [1] and in [7]. The Potency result in assay [10], in [12], in assay [4], in [5], in assay [6] and in [8] was “inactive” each time.

For `CC(C)NCC(O)c1ccccc1Cl` (stereo not given), in assay [1], the result was inactive. Besides, the Potency entry in [9], in assay [10], in assay [11], in [12], in assay [4] and in [6] was “inactive” in each case. In addition, the Potency entry in assay [8] was “inactive”. Also, in [13], the Potency was 11000 nM (active).

Regarding `COc1ccc(Cc2nccc3cc(OC)c(OC)cc23)cc1OC`, the compound was classed as inactive in assay [1] and in assay [7]. Moreover, the Potency in assay [9] was 14100 nM (active). Besides, the Potency entry in assay [4], in [6] and in assay [8] was “inactive” throughout.

Regarding `COc1ccc(C(=O)c2c(C)n(CCN3CCOCC3)c3ccccc23)cc1`, the outcome in [1] and in assay [7] was inactive. Moreover, the Potency entry in assay [4], in assay [6] and in [8] was “inactive” each time.

As for `O=C(NC(O)C(Cl)(Cl)Cl)NC(O)C(Cl)(Cl)Cl` (stereo not given), the result in assay [1] and in [7] was inactive. Also, the Potency result in [4], in [6] and in assay [8] was “inactive” throughout.

On to `c1ccc2c(c1)Nc1ccccc1S2`, for which the compound was called inactive in [1] and in [7]. Moreover, the Potency entry in assay [10], in assay [11], in [12], in assay [4], in [6] and in [8] was “inactive” each time. Further, the Potency entry in assay [13] is “inactive”.

Consider `Cn1cc(C2=C(c3cn(C4CCN(Cc5ccccn5)CC4)c4ccccc34)C(=O)NC2=O)c2ccccc21`, for which the compound was classed as inactive in assay [1] and in assay [7]. Also, the Potency result in assay [9], in assay [10], in assay [11], in [12] and in [6] was “inactive” in each case.
